Vaccinia Venus = inhibitors of vaccinia virus (Venus reporter); Vaccinia virus Venus reporter expression, fluorescence; Potency, µM (top dose mostly 36.5 µM), without a hit: at the top dose activity change, negative = inhibition, most hits filed as inhibitors; 0.46% of 330,000 active; AID 720580; calls by dose curve; tested in A549 cells; also: potency is read from the fitted curve at half-maximal effect; nearly all actives have a fitted effect of over 30% in size
Vaccinia mCherry = inhibitors of vaccinia virus infection (mCherry reporter signal) | Vaccinia virus mCherry reporter infection, fluorescence | Potency, µM (doses to about 36.5 µM), inactives show at the highest dose activity change, negative = inhibition, hits mostly inhibitors | 0.63% of 310,000 active; calls by dose curve; tested in A549 cells; also: potency is read from the fitted curve at half-maximal effect; nearly all actives have a fitted effect of over 35% in size
FMDV inh = antivirals against foot and mouth disease virus. 1.2% of 410,000 active. FMDV antiviral cell-based qHTS. AID 1159524. Potency, µM (highest dose often 57.9 µM), for inactives: top-dose activity change, negative = inhibition, usual class: inhibitors; calls by dose curve; tested in HEK293T cells; also: read-out not given here; potency is read from the fitted curve at half-maximal effect; nearly all actives have a fitted effect of over 45% in size
HCV inhibitor = blocks hepatitis C virus. 3.4% of 340,000 active. AID 651820. Huh7.5.1 HCVcc-Cre infection, luciferase reporter, 44 h. Potency, µM (doses to about 41.8 µM), without a hit: at the top dose activity change, negative = inhibition, hits mostly inhibitors; active = well fitted inhibition curve with a large enough effect; inconclusive = small, poorly fitted or top-dose-only effect, or another doubt; inactive = no such curve, though single readings can be large or run the other way; also: potency is read from the fitted curve at half-maximal effect
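Whole-lifecycle infectious HCVcc-Cre system; cells 1,000/well, compound then virus (~0.5 moi) added 4 h after plating, 44 h culture. Luciferase read 15 sec following 15 min substrate incubation, room temp.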
HCMV antiviral = inhibitors of human cytomegalovirus; activity change, negative = inhibition, % at 57.5 µM; 4.5% of 410,000 active; HFF cells, HCMV-luciferase reporter, 72 h; stronger effect = lower value; in the data active = activity change below about -60%; inconclusive = no clear call, values can overlap the other calls; inactive = above about -39%
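After 16 h attachment at 37C, HFF cells received test compound and HCMV-luciferase (1 PFU/cell); reporter luminescence read 72 h later, data normalized against buffer-only and known inhibitor Salinomycin.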
Starred values were filed as active, the others as inactive; i = inactive; u = inconclusive; x = not tested or not shown; [ ] = remark or other dose. This is a sample that favours compounds with a hit; in the whole collection about 7.3% have one here. % is scaled to controls: 0 for no effect and ±100 for the full control effect.

SMILES	Vaccinia Venus	Vaccinia mCherry	FMDV inh	HCV inhibitor	HCMV antiviral
COc1ccccc1Nc1nc(C)cc(C)n1	-14%	-2%	13%	-20%	-2
CC(=O)Oc1cccc(Nc2ncnc3ccccc23)c1	x	x	-8%	-20%	36
COc1cc(-c2cc(C(=O)Nc3c(Cl)cc(Cl)cc3Cl)c3ccccc3n2)cc(OC)c1OC	-14%	i	u	10µM*	11
Oc1ccc(C[C@@H]2CNCCN2CCC23CC4CC(CC(C4)C2)C3)cc1	-26%	-11%	u	u	-87*
CC(NS(=O)(=O)c1ccc2[nH]c(=O)c(=O)[nH]c2c1)C(=O)O (configuration not stated)	-9%	-1%	-16%	-2%	-92*
COC(=O)C1CCN(C2CN(Cc3cn(Cc4ccc(C(F)(F)F)cc4)nn3)S(=O)(=O)C2)CC1 (configuration not stated)	x	x	x	x	-11
O=C(Nc1c(F)cccc1F)c1cnc(N2CCN(c3ccccn3)CC2)c2ccccc12	x	x	13µM*	13µM*	u
Cc1nc2c(OCc3ccc(F)c(F)c3)cccn2c1N(C)C(=O)CCC1CCCC1	-19%	0%	u	x	-19
CCOc1ccc(NS(=O)(=O)c2ccc(C(=O)N3CCCC(C)C3)cc2)cc1 (configuration not stated)	-9%	-28%	0%	u	-63*
COc1ccc(N2C(=O)C(OC(C)=O)C2c2ccc(C)cc2)cc1 (configuration not stated)	-6%	-11%	9%	12%	-64*
CCc1nn(-c2cc(Cl)ccc2OC)c2c1C(=O)CCC2	u	u	-9%	14µM*	-7
Cc1ccc(-n2nc3c(N4CCC(C(=O)NCCC(C)C)CC4)nnc(C)c3c2C)cc1	u	u	-12%	x	-9
CC(=O)Nc1sc2c(c1C(c1ccccc1Cl)N1CCN(CCO)CC1)CCCC2 (configuration not stated)	-10%	-20%	-25%	11µM*	-24
O=C(NCCc1ccccc1)c1cnc2sc(N3CCCCCC3)nn2c1=O	-13%	i	u	x	19
COc1ccc(NC(=O)C(C)n2nc(-c3ccc(C)c(C)c3)ccc2=O)cc1OC (configuration not stated)	-8%	-15%	0%	x	10
COc1ccc(Cl)cc1-c1cc(C(=O)Nc2ccc(C)c(NS(C)(=O)=O)c2)[nH]n1	-29%	-28%	32µM*	x	u
CCCN(CCC)C(=O)c1nn(C)c2c1CSc1ccc(C)cc1-2	3%	-13%	-13%	x	-8
Cn1nnnc1SCCNCc1ccccc1OCc1ccc(Cl)cc1Cl	-16%[7.34 µM]	i[7.34 µM]	u	x	-39
C/C(=N\NC(=O)c1cccc(Br)c1)c1ccccn1	u	u	27%	u	-103*
Cc1ccnc(NC(=O)c2ccc(Cl)c(S(=O)(=O)N3CCCCC3)c2)c1	x	x	-13%	13µM*	-11
Clc1ccc(-c2nnc3c4ccccc4nc(N4CCOCC4)n23)cc1Cl	-23%	15%	-21%	6%	-90*
NC(N)=Nc1nc2cc([N+](=O)[O-])ccc2o1	x	x	28%	-8%	-71*
COc1ccc(Nc2c3c(nc4nncn24)CCC3)cc1Cl	u	i	-27%	x	-23
COc1ccccc1CNC(=O)CSC1=Nc2ccccc2N=C(c2ccc(F)cc2)C1	-20%	-20%	-25%	x	-9
S=C(NCc1ccccc1)Nc1cccc(Cl)c1	-14%	-7%	62%	-2%	-84*
SMILES	Vaccinia Venus	Vaccinia mCherry	FMDV inh	HCV inhibitor	HCMV antiviral
COCc1c(C(=O)N2CCN(C3CCCC3)CC2)cnn1-c1nccc(-c2cc(C)sc2C)n1	-10%	-12%	-1%	x	x
CCC(CC)C(=O)N(C)c1c(C)nc2c(OCC(=O)N(C)C)cccn12	-9%	-8%	-13%	x	-12
O=C(NCC1CCC2(CCN(Cc3cc4ccccc4o3)CC2)O1)c1ccccc1 (configuration not stated)	-1%	-5%	0%	x	x
O=C(Nc1nccs1)c1c(O)c2c([nH]c1=O)CCCC2	-4%	i	40%	13%	0
O=C(Nc1cccc(-c2cn3c(n2)SCC3)c1)c1ccc2ccccc2n1	-6%	-14%	17%	-59%	312
CCc1ccc(OCCn2c(C3CC(=O)N(Cc4ccc(F)cc4)C3)nc3ccccc32)cc1 (configuration not stated)	11µM*	u	-41%	x	-105*
Cc1ccc2nc(NC(=O)C3CCCN(S(=O)(=O)c4cccc5nsnc45)C3)sc2c1 (configuration not stated)	-28%	-21%	-8%	11µM*	-22
COc1ccc(C#Cc2ccc([C@H]3[C@H](CO)N4CCCCN(S(=O)(=O)c5cn(C)cn5)C[C@@H]34)cc2)cc1	x	x	x	x	22
COc1ccc(-c2csc(N3CCN(c4cc(C)nc5ccccc45)CC3)n2)cc1OC	-6%	u	0%	2.8µM*	-112*
O=C(c1cc(-c2ccccc2)on1)N1CCOc2ccc(CN3CCOCC3)cc2C1	0%	-14%	3%	x	x
Cc1ccc(-c2nnc3n2N=C(c2ccccc2Br)CS3)cc1	-17%	-24%	-18%	u	-78*
Cc1cccc(CNC(=O)c2ccc(N3Cc4ccccc4Oc4ncccc43)s2)c1	-8%	-4%	0%	x	-3
COc1ccc(NC(=O)C2CCN(S(=O)(=O)c3ccc4c(c3)CCCC(=O)N4)CC2)c(OC)c1	-5%	-10%	-22%	x	1
CCc1ccccc1N(C(=O)CNC(=O)c1ccco1)C(C(=O)NC1CCCC1)c1cccnc1 (configuration not stated)	-6%	-14%	0%	u	23
CCN(CC)CCCOc1cc2nc(N3CCCN(C)CC3)nc(NC3CCN(C)CC3)c2cc1OC	10µM*	7.1µM*	x	x	x
CCCCC[n+]1ccn(C2=C([O-])c3ccccc3C(=O)/C2=N\S(=O)(=O)c2ccccc2)c1	u	u	u	u	-77*
COc1ccc(C2c3c4c(n(C)c3CCN2C)CCN(C)C4c2ccc(OC)cc2)cc1 (configuration not stated)	x	x	7%	13µM*	-25
CCC1(C2CCN(C(=O)c3ccccc3Cl)CC2)NC(=O)N(CCc2scnc2C)C1=O (configuration not stated)	-14%	i	9%	x	x
COc1cccc(N2CCN(c3ncnc4c3nc3n4CCCCC3)CC2)c1	u	u	11µM*	x	-99*
C(#Cc1ccccc1)C[N+]1(CC#Cc2cccc3ccccc23)CCCC1	x	x	u	u	-100*
CCCN1CCN(CCCNC(=O)c2ccc3c(c2)sc2nc(-c4ccc(OC)cc4)cn23)CC1	u	4.5µM*	13%	x	x
O=C(NNS(=O)(=O)c1ccc2ccccc2c1)C1CCN(Cc2ccccc2)CC1	-14%	-14%	-17%	15%	-107*
COc1ccc(CNC(=O)c2cc3c(=O)n(Cc4ccc(OC)cc4)ccc3nc2C)cc1	-25%	-26%	0%	x	-75*
O=[N+]([O-])c1cnccc1Nc1cccc(F)c1	-16%	-4%	-7%	u	-11
CC(C)c1cc(NCC2CCCO2)n2c(nc3ccccc32)c1C#N (configuration not stated)	x	x	u	u	-60*
